Assay outcomes as filed in PubChem.
In the library only some 3.6% were active in any assay of this set; here they are far more common.
Hsp90 Hop PPI: changes Hsp90-Hop TPR2A binding signal, up or down; AlphaScreen TPR2A-His6 binding biotin-Hsp90 C-terminal peptide; Potency, µM (doses to about 57 µM); actives 0.44% (n = 71,000); AID 595; active means well fitted curve in either direction with a large enough effect; inconclusive means small, poorly fitted or top-dose-only effect, or another doubt
CRE Fsk mod: CRE-bla signaling modulation under forskolin stimulation | AID 662 | CHO CRE-bla reporter (cAMP response element driving beta-lactamase), forskolin EC10, beta-lactamase ratio | Potency, µM (top dose mostly 38.2 µM), most hits filed as activators | actives 2.5% (n = 71,000); active means well fitted activation curve with a large enough effect in the signal ratio, with a control signal flat, not every such curve was filed as active; inconclusive means small, poorly fitted or top-dose-only effect, or effect the other way, or a change in a side signal; the % refers to the signal ratio
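Reporter-gene assay: CHO cells with beta-lactamase behind cAMP responsive elements, co-treated with compound and EC10 NKH 477 for 3 hours at 37 degrees Celsius. Activity came from the 460/530 nm CCF4 emission ratio.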
ALOX15 inhib: 15-hLO (ALOX15) enzyme inhibition. actives 1.4% (n = 74,000). P16050. purified 15hLO-1, xylenol orange hydroperoxide absorbance. Potency, µM (highest dose often 57.1 µM), usual class: inhibitors; further: nearly all actives have a fitted effect of over 55% in size
Target sequence (P16050 whole entry, looked up): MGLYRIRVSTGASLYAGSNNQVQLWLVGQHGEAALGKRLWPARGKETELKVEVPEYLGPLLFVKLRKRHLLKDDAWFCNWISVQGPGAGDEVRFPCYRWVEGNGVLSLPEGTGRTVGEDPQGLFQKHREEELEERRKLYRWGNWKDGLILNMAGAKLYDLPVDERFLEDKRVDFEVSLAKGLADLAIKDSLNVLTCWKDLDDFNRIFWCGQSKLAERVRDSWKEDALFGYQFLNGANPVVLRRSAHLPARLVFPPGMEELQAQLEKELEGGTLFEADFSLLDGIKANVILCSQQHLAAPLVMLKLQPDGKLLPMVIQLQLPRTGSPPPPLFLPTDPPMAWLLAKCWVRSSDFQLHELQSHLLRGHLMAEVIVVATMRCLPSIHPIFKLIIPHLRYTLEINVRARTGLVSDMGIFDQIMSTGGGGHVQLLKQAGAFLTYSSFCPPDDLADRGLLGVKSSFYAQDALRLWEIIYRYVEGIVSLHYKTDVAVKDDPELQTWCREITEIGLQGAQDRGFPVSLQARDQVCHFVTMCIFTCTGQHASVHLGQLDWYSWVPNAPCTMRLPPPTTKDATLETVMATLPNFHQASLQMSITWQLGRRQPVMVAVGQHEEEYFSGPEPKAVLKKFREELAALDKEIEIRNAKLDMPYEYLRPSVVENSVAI
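Readout: Fe(III)-xylenol orange absorbance, 573-to-405 nm ratio as reaction progress. Enzyme 40 nM purified human 15hLO-1, substrate 50 uM arachidonic acid, 6 min RT after 15 min compound preincubation; Hepes pH 7.5 buffer with Triton X-100.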
IkB signaling: suppresses IkB signaling in ABC-DLBCL reporter cells | Potency, µM (doses to about 57.1 µM) | ABC-DLBCL IkBa-CBG/CBR dual luciferase ratio, 4 h; response scale: scaled: untreated 0%, proteasome inhibitor 100% | actives 0.04% (n = 110,000); active means well fitted curve in the direction sought with a large enough effect in the signal ratio, not every such curve was filed as active; inconclusive means small, poorly fitted or top-dose-only effect, or a change in a side signal; the % refers to the signal ratio;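 further: the direction sought is a rising ratio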
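In this assay, an IκBα–CBG68 fusion accumulates when IKK-driven degradation is blocked; native CBR normalizes for cell number. OCI-Ly3 cells were treated 4 h with compound and doxycycline, then green and red light read after Chroma-Glo addition.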
Tau fil binding: tau filament binding | P10636 | recombinant tau filaments, thioflavin S fluorescence, 15 h; filaments grown with octadecylsulfate alongside compound | Potency, µM (titrated, usually from 57.1 µM) | actives 2% (n = 71,000) | AID 596;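 further: actives lower thioflavin S fluorescence by blocking filaments or displacing dye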
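His-tagged recombinant human tau (exons 2, 3, 10; 1 uM final) fibrillized with 30 uM sodium octadecylsulfate, 15 h at 37 C, in pH 7.4 HEPES buffer with 10 uM thioflavine S and 5 mM DTT. Reduced ThS fluorescence (450/510 nm) marks activity.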
Hsp90 TPR2A CRC: confirmation and counter-screen of Hsp90 TPR2A co-chaperone interaction disrupters | shares compounds with Hsp90 Hop PPI | AlphaScreen TPR2A-His6 / biotin-Hsp90 peptide binding | activity, negative = inhibition, % at 40 µM or 46 µM, hits read low | actives 100% (n = 45) | AID 632;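 active means compound lowering the Hsp90 and TPR2A binding signal, whether or not the linker counterscreen also flagged it as an artifact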
A number is an active result; n = inactive; u = inconclusive; x = no result shown; [ ] = dose if it differs, or a comment. Unless noted, the call rests on the fitted dose curve; in most records, active means well fitted curve in the direction sought with a large enough effect; inconclusive means small, poorly fitted or top-dose-only effect, or another doubt; inactive means no such curve, though single readings can be large; an effect the other way counts as inactive or inconclusive.

SMILES	Hsp90 Hop PPI	CRE Fsk mod	ALOX15 inhib	IkB signaling	Tau fil binding	Hsp90 TPR2A CRC
CCOc1ccc(C(=O)CCNC(Cc2cnc[nH]2)C(=O)O)cc1 (stereo unspecified)	u	u	n[11.4 µM]	n	n[11.4 µM]	-93[alpha-screen platform artifact]
Nc1c(C(=O)c2ccc(Br)s2)oc2ccccc12	n	u	n	u	13µM	x
CCc1nn(CC(=O)NCCc2ccc(Cl)cc2)c(=O)c2cc3c(OC)cccc3n12	x	x	x	n	x	x
Cc1nnc2sc(-c3csc4c3CCCC4)nn12	n	10µM	n	n	n	x
Cc1nn(-c2ccc(Cl)cc2)c2nc(-c3cccnc3)cc(C(F)(F)F)c12	x	x	x	n	x	x
COc1ccc(-n2nnc(-c3nsc(NC(=O)c4cccc(C)c4)n3)c2C)cc1OC	x	x	x	n	x	x
COCCN1Cc2cccc(C(=O)Nc3cc(OC)ccc3OC)c2C1=O	u	10µM	n	n	n	x
O=C(CN1CC(=O)Oc2ccccc21)OCC(=O)c1ccccc1	3.2µM	n	n	n	n	-100[alpha-screen platform artifact]
CCCCN(c1ccccc1)c1ncnc2c1cnn2-c1ccc(Cl)cc1	x	x	x	n	x	x
OCc1ccnc2c(O)cccc12	3.2µM	n	n	n	n	-100[alpha-screen platform artifact]
Cc1cc(C)n(-c2nnc(C)c(=O)[nH]2)n1	1.6µM	u	n[11.4 µM]	n	n[11.4 µM]	-100[alpha-screen platform artifact]
Cc1occc1-c1nnc(SCc2cc(=O)n3cc(Br)ccc3n2)n1C	n	n	u	n	n	x
Cc1ccc(OCCn2c(CCNC(=O)C3CCCCC3)nc3ccccc32)cc1	x	x	x	n	x	x
O=C(NCCCn1ccnc1)Nc1ccc(Cl)c(Cl)c1	7.9µM	n	n	n	n	-98[alpha-screen platform artifact]
Cc1ccc(S(=O)(=O)NC(=O)c2cc(C)n(CCCn3ccnc3)c2C)cc1	4µM	n	n	n	n	-100[alpha-screen platform artifact]
CCOC(=O)CCCCC(=O)c1[nH]c(=O)[nH]c1CN1CCOCC1	2.5µM	n	n	n	n	-99[alpha-screen platform artifact]
CCOc1ccc(-n2cc(-c3ccccc3)c3c(N4CCC(C)CC4)ncnc32)cc1	x	x	x	n	x	x
CCCN1Cc2cccc(C(=O)Nc3ccc4c(c3)OCO4)c2C1=O	n	u	n	n	n	x
CN1CCN(Cc2cc(COCc3ccccc3)c3cccnc3c2O)CC1	1.6µM	n	n	n	n	-100[alpha-screen platform artifact]
Cc1ccc(S(=O)(=O)CCc2nnc(NC(=O)c3ccccn3)s2)cc1	6.3µM	n	n	n	n	-100[alpha-screen platform artifact]
COc1cccc(Nc2nc3c(S(=O)(=O)c4cc(C)ccc4C)nnn3c3ccsc23)c1	x	x	x	n	x	x
CSCSC1=C(C#N)C(c2ccccc2Cl)C(C(C)=O)=C(C)N1 (stereo unspecified)	n	n	25µM	u	n	x
Nc1nc(N)nc(-c2ccccn2)n1	7.9µM	n	n	n	n	-99[alpha-screen platform artifact]
CCNc1nc(C)c2cc(Br)c(=O)n(CC)c2n1	n	1µM	n	n	n	x
O=C(Nc1cccc(C(=O)N2CCOCC2)c1)c1ncn[nH]1	25µM	n	n	n	n	-83[alpha-screen platform artifact]
SMILES	Hsp90 Hop PPI	CRE Fsk mod	ALOX15 inhib	IkB signaling	Tau fil binding	Hsp90 TPR2A CRC
CCOC(=O)CCCCC(=O)c1[nH]c(=O)[nH]c1CSc1nc2ccccc2[nH]1	2.5µM	n	n	n	n	-100[alpha-screen platform artifact]
Cc1nnc2sc(-c3ccncc3)nn12	n	n	n	n	n	x
O=c1cc(-c2ccccc2O)oc2cc(O)cc(O)c12	n	u	n	n[11.4 µM]	u	x
Cc1cccc(C)c1NC(=O)Cn1cnc2c(=O)n(C)c(=O)n(C)c21	n	n	n	n	n	x
COc1ccc(NC(=O)c2csnn2)cc1Cl	x	x	x	n	x	x
O=C(CSc1cccc2cccnc12)N1CCCC1	10µM	n	n	4µM	n	-99[alpha-screen platform artifact]
Cc1ccc(C(c2sc3nc(-c4ccco4)nn3c2O)N2CCOCC2)cc1 (stereo unspecified)	x	x	x	n	x	x
COc1ccc(OCC(=O)c2c(O)c3ccccc3oc2=O)cc1	n	n	u	n	n	x
CCOC(=O)CCCCC(=O)c1[nH]c(=O)[nH]c1CSc1nc(C)cc(=O)[nH]1	1µM	n	n	n	n	-100[alpha-screen platform artifact]
CCOC(=O)CCCCC(=O)c1[nH]c(=O)[nH]c1CSc1nc(C)cc(C)n1	u	u	n[11.4 µM]	n	n[11.4 µM]	x
COc1ccc2c(C)c(CC(=O)NCCc3ccccc3)c(=O)oc2c1OC	x	x	x	n	x	x
O=c1cnc2cnc(OCc3ccccc3)nc2n1Cc1ccc(F)cc1	n	u	n	n[11.4 µM]	u	x
